In PubChem BioAssay AID488969 (Vanderbilt High Throughput Screening Facility, 2010):
In all, about 110,000 compounds were measured (“z-score”: median about -0.1, highest 2% from about 2 on). The full list was thinned out, with the highest values kept by preference. Calls of active or inactive are those of the source.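 The calls were made as follows: active = z-score in the third read window above 3 or below -3; inactive = the rest.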

What follows are compounds tested against Metabotropic glutamate receptor 8 (Rattus norvegicus) (UniProt P70579) (assay: mGluR8 Gi/Go-coupled signaling modulation – cell-based, rat, thallium flux, HTS, primary screen (AID 488969)). Details: HEK293 rat mGluR8, GIRK (G protein-gated inwardly rectifying potassium channel) thallium flux, FluoZin2; at 10 µM; stronger effect = higher value; submaximal glutamate (EC20) added with thallium.
Sequence of Metabotropic glutamate receptor 8 (Rattus norvegicus) (P70579 whole entry, looked up): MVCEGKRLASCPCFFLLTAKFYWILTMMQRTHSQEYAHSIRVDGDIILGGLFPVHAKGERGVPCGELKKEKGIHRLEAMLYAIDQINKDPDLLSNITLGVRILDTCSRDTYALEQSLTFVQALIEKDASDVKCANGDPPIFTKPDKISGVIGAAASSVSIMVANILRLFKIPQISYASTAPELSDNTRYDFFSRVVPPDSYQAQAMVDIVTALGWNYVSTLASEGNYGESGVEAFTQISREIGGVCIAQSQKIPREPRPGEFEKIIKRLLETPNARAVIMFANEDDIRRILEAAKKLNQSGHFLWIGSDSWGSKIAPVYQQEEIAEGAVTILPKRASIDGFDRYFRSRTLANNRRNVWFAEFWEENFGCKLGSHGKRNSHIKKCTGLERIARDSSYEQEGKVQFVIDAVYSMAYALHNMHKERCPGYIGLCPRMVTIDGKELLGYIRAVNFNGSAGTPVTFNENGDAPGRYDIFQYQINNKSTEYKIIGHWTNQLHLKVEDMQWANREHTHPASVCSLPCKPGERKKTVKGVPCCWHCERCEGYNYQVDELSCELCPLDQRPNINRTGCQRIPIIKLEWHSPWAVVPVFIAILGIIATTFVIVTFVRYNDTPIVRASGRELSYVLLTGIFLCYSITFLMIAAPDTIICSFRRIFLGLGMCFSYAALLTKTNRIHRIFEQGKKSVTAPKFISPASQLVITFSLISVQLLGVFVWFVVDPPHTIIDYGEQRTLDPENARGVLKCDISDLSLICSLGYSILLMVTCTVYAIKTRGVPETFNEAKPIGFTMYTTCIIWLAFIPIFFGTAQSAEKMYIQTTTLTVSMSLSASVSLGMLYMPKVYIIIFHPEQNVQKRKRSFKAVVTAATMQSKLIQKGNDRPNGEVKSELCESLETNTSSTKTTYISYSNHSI

Structure (SMILES) | z-score
Cc1cccc(NCc2ccccc2O)c1C | 0.825
COc1ccc(-c2nc(C)ncc2N=Nc2ccccc2)cc1 | -0.33
O=C(O/N=C\c1ccc(N2CCCCC2)c([N+](=O)[O-])c1)c1cccc(Cl)c1 | -0.494
CC(=O)N1CCN(CC(=O)Nc2ccc(Cl)c(S(=O)(=O)N(C)C)c2)CC1 | -0.0302
Cc1ccnc(NC(=S)NC(=O)c2cccs2)c1 | 7.29 (active)
CCC(C(=O)OC)n1cnc2c(nnn2-c2ccc(OC)cc2)c1=O (stereo not given) | -0.912
C=CCNC(=O)CSc1cc([N+](=O)[O-])cc(S(=O)(=O)Cc2ccccc2)c1 | 0.665
CCc1ccc(N2CC(C(=O)Nc3ccc(C)c(S(=O)(=O)N4CCOCC4)c3)CC2=O)cc1 (stereo not given) | 0.319
O=C1c2cccc3cc(Br)cc(c23)C(=O)N1Nc1ccc(Br)cc1 | -0.252
COc1cccc(-c2nnc(NC(=O)C3CCCCC3)o2)c1 | -0.375
O=C(COc1cccc2ccccc12)NNC(=O)CSCCO | -0.199
O=C1CC(c2ccc3c(c2)OCO3)C2=C(CCCC2=O)N1 (stereo not given) | -0.2
CCCn1c(SCC(=O)Nc2nnc(-c3ccccc3)s2)nnc1-c1ccccn1 | -0.176
CC(=O)Nc1ccc(S(=O)(=O)NNC(=O)CCC(=O)Nc2cc(C)ccc2C)cc1 | -0.368
COC(=O)c1c(C)[nH]c(C(=O)OCC(=O)NCC(C)C)c1C | -0.00108
CCC1(C)OCC(Cn2c3ccccc3c3ccccc32)O1 (stereo not given) | 3.89 (active)
C/C(CC(=O)NC(C)C)=N\NC(=O)COc1cc(C)c(Br)cc1Br | 6.24 (active)
O=C(O)[C@H]1CCCC[C@H]1C(=O)NCCc1ccccc1 | 0.402

Structure (SMILES) | z-score
O=C(NC1CCCCC1)C12CC3CC(C1)CC(n1cncn1)(C3)C2 | -0.163
FC(F)Sc1ccc(NC(=S)NCC2CCCCC2)cc1 | -0.233
CC(C)CN1C(=O)NC(NC(=O)c2ccco2)(C(F)(F)F)C1=O (stereo not given) | 0.0372
O=C(CSc1cn(Cc2ccccc2)c2ccccc12)Nc1nccs1 | -0.121
COC(=O)c1ccccc1NC(=S)NC(=O)CC(C)C | 0.252
O=C1c2cccc3cccc(c23)C(=O)N1c1ccc2ncccc2c1 | -0.261
O=C(NNC(=O)c1cnccn1)c1cccc([N+](=O)[O-])c1 | -0.417
COc1ccc(C(=O)Nc2ccc(S(=O)(=O)NCc3ccco3)cc2)cc1OC | 3.13 (active)
CN(Cc1nc2ccccc2c(=O)[nH]1)c1ccccc1 | -0.0308
COc1ccc(C(=O)Nc2ccc(Oc3ncnc4sc(-c5ccccc5)cc34)cc2)cc1OC | 4.83 (active)
Cc1ccccc1CSCc1nc2ccccc2[nH]1 | -0.127
COc1ccc(C)cc1NC(=O)NCCC1=CCCCC1 | 10.6 (active)
CC(=O)c1ccc(OCC(O)CN2C(C)(C)CC(O)CC2(C)C)cc1 (stereo not given) | -0.153
Cc1noc(/C=C/N(C)C)c1S(=O)(=O)NC1CCCCC1 | -0.658
Cc1cc(Oc2ccc(C)c(Cl)c2)nc(SCC(=O)c2ccccc2)n1 | -0.36
Cc1ccc(N(C(=O)CS(=O)CC(=O)Nc2ccc(F)cc2)C(C(=O)NC2CCCCC2)c2ccco2)cc1 (stereo not given) | -0.219
O=C(CNC1CCCCCC1)Nc1ccc(N2CCCC2)cc1 | 2.66
